According to PubChem BioAssay (NCI):
The panel holds about 79,000 compounds, 15% with a hit somewhere; the sample as a whole holds those more often. Cut-off read from the data, not from the text of the source: active = growth inhibition above about 70%; inactive = the rest.

Experiments:
[1] = NCI Yeast Anticancer Drug Screen. Data for the rad50 strain (AID 155);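 note: 0% = growth of vehicle-only cultures of the same strain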; settings: S. cerevisiae rad50 strain growth inhibition, hits give high values; at 50.0 µM unless noted
Outline: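 Inhibition values express reduced yeast growth in compound-treated cultures relative to vehicle-treated controls.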

[2] = NCI Yeast Anticancer Drug Screen. Data for the mec2-1 strain (AID 157); settings: S. cerevisiae mec2-1 strain, hits give high values; at 50.0 µM unless noted
Outline: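 Growth inhibition is read against vehicle-treated controls after compound exposure of the mec2-1 yeast strain, which is defective in DNA damage repair or cell cycle control.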

[3] = NCI Yeast Anticancer Drug Screen. Data for the sgs1 mgt1 strain (AID 161);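 note: 0% = growth of cultures given vehicle only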; settings: S. cerevisiae sgs1 mgt1 strain, hits give high values; at 50.0 µM unless noted
Outline: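 Compounds are added to genetically altered yeast, and growth is compared with cultures given vehicle alone to give percent inhibition.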

[4] = NCI Yeast Anticancer Drug Screen. Data for the cln2 rad14 strain (AID 165);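 note: 0% = growth equal to vehicle treated cultures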; settings: S. cerevisiae cln2 rad14 strain, hits give high values; at 50.0 µM unless noted
Outline: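 Growth inhibition, relative to vehicle-treated controls, is the read-out. The test organism is a yeast strain with defined genetic alterations, cln2 rad14.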

[5] = NCI Yeast Anticancer Drug Screen. Data for the bub3 strain (AID 167); settings: S. cerevisiae bub3 mutant strain, hits give high values; at 50.0 µM unless noted
Outline: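 Steps: expose the mutant yeast strain to compound; grow alongside vehicle-treated cultures; measure growth; express inhibition against the vehicle cultures.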

[6] = NCI Yeast Anticancer Drug Screen. Data for the mlh1 rad18 strain (AID 175); settings: S. cerevisiae mlh1 rad18 strain growth inhibition, hits give high values; at 50.0 µM unless noted
Outline: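 Cells of a genetically altered yeast strain, deficient in DNA damage repair, were treated with compound. Their growth was then compared with that of vehicle-treated cultures to give inhibition.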

Measured: growth inhibition

CC(c1cccc(O)c1)N(C)C (stereo not given)
inactive: [1] 5.9% | [2] -2.2% | [3] 0.7% | [4] -10.4% | [5] 1.25% | [6] -3.85%

C=CCc1cc2c(C)cc(=O)oc2c(C)c1OC(C)=O
inactive: [1] -4.1% | [2] -23.8% | [3] -1.1% | [4] 13.1% | [5] -25.9% | [6] -2.45%

COc1cccc(C2SC(N)=Nc3c2c(C)nn3C(=O)c2ccccc2O)c1 (stereo not given)
inactive: [1] 19.7% | [2] 9.25% | [3] 33.1% | [4] 17.6% | [5] 38% | [6] 24.9%

O=C(O)c1cscc1Cc1cccs1
inactive: [1] 0.05% | [2] -13.7% | [3] -43.6% | [4] -30.6% | [5] -76% | [6] 13.7%

O=C1CN(c2cccc(C(F)(F)F)c2)C(=O)CN1/N=C/c1cccnc1
inactive: [1] -28.4% | [2] -5.2% | [3] 10.8% | [4] -4.35% | [5] 27.9% | [6] -8.45%

NCC(O)C(O)C(O)CO (stereo not given)
inactive: [1] 6.15% | [2] -6% | [3] -1.3% | [4] -20% | [5] 9.1% | [6] -8.8%

O=C1CSC(c2ccc([N+](=O)[O-])cc2)N1c1ccc(-n2c(-c3ccccc3)nc3ccccc3c2=O)cc1 (stereo not given)
inactive: [1] 2.5% | [2] -10.2% | [3] 15.2% | [4] -10.5% | [5] 30% | [6] 13.2%

O=[N+]([O-])c1ccc(-n2nnc(C3=NCCCN3)c2-c2ccc(Cl)cc2)cc1
inactive: [1] -11.3% | [2] -8.1% | [3] -5.75% | [4] 8.6% | [5] 5.55% | [6] -19.6%

Nc1cc(S(=O)(=O)O)cc2cc(S(=O)(=O)O)cc(S(=O)(=O)O)c12
inactive: [1] -31.6% | [2] -51% | [3] -29.6% | [4] -144% | [5] -17.5% | [6] 23.4%

c1ccc(Nc2ccccc2)cc1 (tested in a mixture with another compound)
inactive: [1] 3.1% | [2] 20.2% | [3] 1.95% | [4] 1.6% | [5] 38.7% | [6] 9.8%

CC(=C(C#N)C#N)c1csc2ccccc12
inactive: [1] 9.1% | [2] 14.8% | [3] -4.35% | [4] -34.5% | [5] -14.8% | [6] 21.9%

O=C(OCc1ccccc1CN1CCCCC1)c1cccc(Cl)c1
inactive: [1] -2.85% | [2] -7.7% | [3] -6.3% | [4] -10.3% | [5] 7.35% | [6] 2.3%

CC(=O)OC1CCC2(C)C3CCC4(C)C(C(C)CCCC(C)C)CCC4C3C3CC32C1 (stereo not given)
inactive: [1] 30.6% | [2] -21.8% | [3] 29.1% | [4] 3.95% | [5] -3.05% | [6] 0.1%

O=S1(=O)CCC(c2ccccc2)C1 (stereo not given)
inactive: [1] 2.3% | [2] -10.7% | [3] -13.8% | [4] 0.45% | [5] -12.3% | [6] -7.15%

O=C(N[C@@H](CSSC[C@H](NC(=O)OCc1ccccc1)C(=O)O)C(=O)O)OCc1ccccc1
inactive: [1] 15.6% | [2] 0.85% | [3] 9.2% | [4] -3.65% | [5] 2.7% | [6] 2.55%

O=C1CN(Cc2ccc3c(c2)OCO3)NO1
inactive: [1] 15.3% | [2] -1.25% | [3] -17.4% | [4] -4.5% | [5] -9.35% | [6] -26.5%

N#C/C(=C\c1cccc2ccccc12)c1ccc(Cl)cc1
inactive: [1] -11.8% | [2] -12.9% | [3] -6.65% | [4] -13.7% | [5] -2.6% | [6] -1.85%

COc1cc(OC)c2c(c1)OC(c1cccnc1)C(c1ccccc1)C2=O (stereo not given)
inactive: [1] -5.2% | [2] -57.9% | [3] -5% | [4] -27.7% | [5] 12.5% | [6] 3.9%

O/N=C/c1ccc(O)cc1
inactive: [1] -63.2% | [2] -21.1% | [3] -14.4% | [4] -19.6% | [5] 2.55% | [6] -28.9%

CCCCN(C#N)CCCC
inactive: [1] 3% | [2] 1.75% | [3] 27.6% | [4] -97.3% | [5] -16.1% | [6] -32%

C/C(=N\NS(=O)(=O)c1ccc(C)cc1)c1cccs1
inactive: [1] -3.9% | [2] 7.1% | [3] 6.4% | [4] 4.2% | [5] 10.2% | [6] 12.6%

CCCc1ccc(C)c(Br)c1
inactive: [1] 26.4% | [2] 15.8% | [3] 0.9% | [4] -9.95% | [5] 1.3% | [6] 3.3%

CC(C)OC(=O)/C=C/CCCC1CCCCC1
inactive: [1] -10.5% | [2] 6.15% | [3] 7.95% | [4] 2.35% | [5] 18.7% | [6] -15.2%

Cc1cc(C)c(-c2c(C)cc(C)c(C(=O)c3ccc([N+](=O)[O-])cc3)c2C)c(C)c1C(=O)c1ccc([N+](=O)[O-])cc1
inactive: [1] 25.7% | [2] 2.85% | [3] 11.8% | [4] 9.25% | [5] 3.2% | [6] 8.85%

CCCCCN1C(=O)c2ccccc2C1=O
inactive: [1] 23.1% | [2] 10.5% | [3] 6.4% | [4] 5.15% | [5] 6.3% | [6] -0.55%

CC(=O)NCCc1ccccc1
inactive: [1] -18.2% | [2] 20.9% | [3] 3.2% | [4] -19.3% | [5] 10% | [6] -0.1%

CCOc1ccccc1N1CCN(CC(O)CSc2ccccc2)CC1 (stereo not given)
inactive: [1] 1.3% | [2] -9.25% | [3] -6.2% | [4] -33.6% | [5] 4.95% | [6] -2.65%

CC(Cl)(c1ccccc1)C1OCCO1 (stereo not given)
inactive: [1] 1.75% | [2] 19.9% | [3] 8.1% | [4] -20.9% | [5] -5.9% | [6] -1.5%

O/N=C1/C2CC3CC1(c1ccccc1)CC(/C3=N/O)/C2=N\O (stereo not given)
inactive: [1] 9.15% | [2] 17.3% | [3] -12.1% | [4] 0.35% | [5] -17.8% | [6] -4.75%

CN(C)CCl
inactive: [1] -1.4% | [2] -28.2% | [3] -12.4% | [4] -4.1% | [5] -15.5% | [6] -13.1%

COC(=O)C(CCSc1ccccc1)C(=O)OC
inactive: [1] 0.85% | [2] -4.45% | [3] 20.1% | [4] 12.1% | [5] 28.2% | [6] -3.1%

CC(=O)OCC1OC(n2c(=O)[nH]c(=O)c3n[nH]nc32)C(OC(C)=O)C(OC(C)=O)C1OC(C)=O (stereo not given)
inactive: [1] -4.2% | [2] 7.15% | [3] 3.4% | [4] 24.9% | [5] -1.05% | [6] -4.35%

Clc1cccc(Nc2ncnc3nc[nH]c23)c1
inactive: [1] 7.15% | [2] 0.25% | [3] 5.1% | [4] -12.2% | [5] -12.9% | [6] 0.5%

NC(=O)Nc1ccc(/C=C\c2ccnc3ccccc23)cc1
inactive: [1] -19.7% | [2] 2.5% | [3] 4.95% | [4] -31.9% | [5] -15.9% | [6] -9.45%

CC1(C)OC(CI)C(COS(C)(=O)=O)O1 (stereo not given)
inactive: [1] 3.7% | [2] 3.2% | [3] 3.7% | [4] -25.2% | [5] -11.3% | [6] -2.25%

C/C(=N/N)c1ccc2[nH]c3c(C)cc([N+](=O)[O-])c(C)c3c2c1
inactive: [1] 16.9% | [2] -6.9% | [3] -22.9% | [4] 13.7% | [5] 3.65% | [6] 6.35%

O=C(COc1ccc(Cl)cc1)N1CCN(C(=O)COc2ccc(Cl)cc2)c2ccccc21
inactive: [1] 11.7% | [2] 3.05% | [3] 23.9% | [4] 11.1% | [5] 11.6% | [6] -1.05%

CCOC(=O)C12CCCC1(O)N(NC(N)=O)C(C)=C2C(=O)OC (stereo not given)
inactive: [1] 10.2% | [2] -5.1% | [3] 3.05% | [4] -69.1% | [5] -11.9% | [6] 6.2%

O=C(NNC(=O)c1ccc(Cl)c(Cl)c1)c1ccccc1
inactive: [1] -13.8% | [2] 3.1% | [3] -6.05% | [4] -7.95% | [5] 2.75% | [6] -15.9%

CCCn1/c(=N\N=O)sc2ccccc21
inactive: [1] -0.45% | [2] 2.9% | [3] -5.5% | [4] -29.6% | [5] -23.1% | [6] 7%
